PubChem BioAssay AID602252 (Broad Institute, 2012)
Among all 300,000 compounds or so, about 2,700 (0.9%) were called active.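 How the source made its calls: active means mean inhibition of at least 30% with at least half of replicates also reaching 30%; inconclusive means no clear call, values can overlap the other calls; inactive means the rest.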 Many of the other results were omitted from the sample, so actives are more common in it than they were.

These molecules were tested against Golgi-associated PDZ and coiled-coil motif-containing protein (Homo sapiens) (UniProt Q9HD26) (assay: untagged CAL PDZ binding inhibitors, primary screen, biochemical, fluorescence polarization, HTS (AID 602252;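 further: 0% = DMSO neutral control and 100% = excess unlabeled competitor peptide PRC23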)). Details: purified CAL PDZ, TMR-peptide fluorescence polarization, 1 h; at 24.9 µM; hits give high values.

Question: For COc1ccc(Cn2cc(CN3CCS(=O)(=O)N(Cc4ccc(-c5cccc(Cl)c5)cc4)C(C)C3=O)nn2)cc1 (stereo not given), which inhibition is on record?
Answer: -4.3% (inactive)

Question: With CN(C)S(=O)(=O)c1cccc(NC(=O)Cc2ccsc2)c1 as the molecule, how does the inhibition read?
Answer: 56.9% (active)

Question: How did the inhibition turn out when Cc1cccc(OCc2nnc(SCc3nc4cc(C(F)(F)F)ccc4c(=O)[nH]3)o2)c1 was run?
Answer: 1.6% (inactive)

Question: With FC(F)(F)c1ccc(-c2cccc3c2C2CC3CCN2Cc2ccccc2)cc1 (stereo not given) as the molecule, how does the inhibition read?
Answer: -2.76% (inactive)

Question: Which inhibition does the source give for COc1ccccc1CC(NC(C)=O)C(=O)NC1CCN(C(=O)Nc2ccccc2Cl)CC1 (stereo not given) here?
Answer: 78.3% (active)

Question: How did the inhibition turn out when O=C1OC(Oc2ccc(Br)cc2)(c2ccccc2)c2ccccc21 (stereo not given) was run?
Answer: -1.95% (inactive)

Question: O=C(CN1CCN(c2ccccn2)CC1)NC1CCCCC1 was tested. Which inhibition did it give?
Answer: 11.4% (inactive)

Question: How did the inhibition turn out when CC(CN1CCOCC1)OC(=O)c1ccc(Cl)cc1Cl (stereo not given) was run?
Answer: -2.34% (inactive)

Question: For CC(NCCO)C(=O)C12CC3CC(CC(C3)C1)C2 (stereo not given), which inhibition is on record?
Answer: 4.83% (inactive)

Question: Which inhibition does the source give for O=C(c1ccc2c(c1)C(=O)N(Cc1ccncc1)C2=O)N1CCN(S(=O)(=O)c2ccc(OC(F)(F)F)cc2)CC1 here?
Answer: -4.84% (inactive)

Question: With Cc1ccc(C(=O)C[n+]2cc(-c3ccccc3)n3c2CCCCC3)cc1 as the molecule, how does the inhibition read?
Answer: -2% (inactive)

Question: COc1cccc(C(=O)N2CCCC(CCC(=O)NCc3ccc(F)c(F)c3)C2)c1 (stereo not given) was tested. Which inhibition did it give?
Answer: -10.1% (inactive)

Question: For Oc1ccc(-c2nc3ccccc3nc2-c2ccc(O)cc2O)c(O)c1, which inhibition is on record?
Answer: 89% (active)

Question: How did the inhibition turn out when Cc1cc(S(=O)(=O)NCc2ccccn2)c(Cl)cc1Cl was run?
Answer: -2.31% (inactive)

Question: C=CC[C@H](CC(=O)N(CCO)Cc1ccccc1)C(=O)N[C@@H](COC(=O)[C@@H](CC=C)Cc1ccc(F)cc1)Cc1ccccc1 was tested. Which inhibition did it give?
Answer: -5.7% (inactive)

Question: How did the inhibition turn out when Cc1c(Cl)cccc1NC(=S)NCc1ccc2c(c1)OCO2 was run?
Answer: 51.1% (active)

Question: How did the inhibition turn out when Cn1cccc1/C=C1\SC(=O)N(CC(=O)Nc2ccc(F)cc2)C1=O was run?
Answer: -5.97% (inactive)

Question: With CC(=O)c1cccc(-c2ccc(CN3C(CC(C)C)C(=O)N(Cc4cn(CC5CCCCC5)nn4)CCS3(=O)=O)cc2)c1 (stereo not given) as the molecule, how does the inhibition read?
Answer: -1.77% (inactive)

Question: Which inhibition does the source give for CS(=O)(=O)N(CC(=O)Nc1ccc(Cl)c(Cl)c1)C1CCCCC1 here?
Answer: 51.4% (active)

Question: Which inhibition does the source give for COc1cc(N=Cc2c(O)c3ccccc3oc2=O)c(OC)cc1Cl here?
Answer: 36.3% (active)

Question: Which inhibition does the source give for CCOc1nc(OCC)nc(-n2cc(-c3ccccc3)nn2)n1 here?
Answer: 145% (active)

Question: Which inhibition does the source give for CCOC(=O)c1ccccc1NC(=O)CSc1nc2c(sc(=S)n2CC)c(=O)[nH]1 here?
Answer: -5.33% (inactive)

Question: With CC(=O)Nc1ccc(S(=O)(=O)NCCC(=O)N2CCN(c3ccccc3Cl)CC2)cc1 as the molecule, how does the inhibition read?
Answer: -2.76% (inactive)

Question: With O=[N+]([O-])c1cccc(S(=O)(=O)NCc2ccccn2)c1 as the molecule, how does the inhibition read?
Answer: -3.81% (inactive)

Question: Cc1cnc(NC(=O)CSc2c(Cl)cccc2Cl)s1 was tested. Which inhibition did it give?
Answer: -4.72% (inactive)

Question: Which inhibition does the source give for O=C(c1cccc(S(=O)(=O)N2CCCCCC2)c1)N1CCN(Cc2ccccc2)CC1 here?
Answer: -6.1% (inactive)

Question: Which inhibition does the source give for Cc1ccc(-c2cc(C(=O)N3CCc4ccccc4C3)no2)cc1 here?
Answer: 1.04% (inactive)

Question: For O=C(COC(=O)CNC(=O)c1ccccc1F)NCC(F)(F)F, which inhibition is on record?
Answer: -0.464% (inactive)

Question: Which inhibition does the source give for O=C1c2oc3ccc(Br)cc3c(=O)c2C(c2cccc(F)c2)N1CCO (stereo not given) here?
Answer: 3.36% (inactive)

Question: For CCOC(=O)c1ccccc1OC(=O)Oc1ccccc1C(=O)OCC, which inhibition is on record?
Answer: 1.49% (inactive)

Question: Which inhibition does the source give for Cc1ccc(OCC(=O)Nc2cccc3c2CCCC3)cc1C here?
Answer: 1.05% (inactive)

Question: For O=C(NC1CCCC1)C1CC(=O)N(c2ccc(F)cc2)C1 (stereo not given), which inhibition is on record?
Answer: 53.1% (active)

Question: With Cc1onc(-c2c(F)cccc2Cl)c1C(=O)OCC(=O)N1C(C)CCCC1C (stereo not given) as the molecule, how does the inhibition read?
Answer: -2.47% (inactive)

Question: How did the inhibition turn out when O=C(Cc1ccc(NC(=O)C2CCCN(C(=O)CCc3ccccc3)C2)cc1)Nc1ccc(C(=O)N2CCOCC2)cc1 (stereo not given) was run?
Answer: -8.09% (inactive)

Question: For CCN(CC)S(=O)(=O)c1cccc(NC(=O)c2ccc(S(=O)(=O)N3CCCC3)cc2)c1, which inhibition is on record?
Answer: -1.26% (inactive)

Question: With Cc1cc(OCCCC(=O)Nc2cc(S(=O)(=O)N3CCOCC3)ccc2N2CCOCC2)ccc1Cl as the molecule, how does the inhibition read?
Answer: -3.89% (inactive)

Question: How did the inhibition turn out when COc1ccc(CNC(=O)C[C@H]2C[C@H](C(=O)N3CCOCC3)[C@@]3(C)c4[nH]c5cc(CCC(=O)N(C)C)ccc5c4CCN3C2=O)cc1OC was run?
Answer: -5.01% (inactive)

Question: How did the inhibition turn out when Cc1ccc(C(=O)Nc2ccc3c(c2)OCCO3)cc1S(=O)(=O)N1CCOCC1 was run?
Answer: -4.3% (inactive)

Question: How did the inhibition turn out when CCC(CO)Oc1cc(NC(=O)c2cccc3ccccc23)c2ncn(C(C)C)c2c1 (stereo not given) was run?
Answer: -1.65% (inactive)

Question: How did the inhibition turn out when COc1ccccc1-c1nc(C#N)c(N2CCC(C(N)=O)CC2)o1 was run?
Answer: -2.05% (inactive)

Question: With O=C(COc1ccc(/C=N/NC(=O)c2ccc(O)cc2)cc1)Nc1ccc([N+](=O)[O-])cc1 as the molecule, how does the inhibition read?
Answer: -1.35% (inactive)

Question: Which inhibition does the source give for Cc1cc(CNC(=O)C2CCC(=O)N(CCc3ccc(Cl)cc3)C2)no1 (stereo not given) here?
Answer: 45.2% (active)

Question: How did the inhibition turn out when CC(C)Cn1cnc2c(SCc3ccc(Cl)cc3)nc(N)nc21 was run?
Answer: -5.42% (inactive)

Question: How did the inhibition turn out when N=c1c2c(-c3ccccc3)c(-c3ccccc3)oc2ncn1Cc1ccco1 was run?
Answer: 4.45% (inactive)

Question: With COc1ccc(CNCCCNCc2ccc(OC)c(OC)c2)cc1OC as the molecule, how does the inhibition read?
Answer: 2.4% (inactive)
